Bioassay records as filed in PubChem.
Hits are enriched below; roughly 4% of the tested compounds scored in any of these assays.
HSV replic up: enhancers of HSV replication in host cells, fold increase, host cell viability. HSV replication augmentation in cells. AID 1956, 2009. maximum fold increase. 0.005% of 220,000 active; in the data active = maximum fold increase above about 1.5; inconclusive = no clear call, values can overlap the other calls; tested in PC3 cells
Cl transport mod: KCC2 cotransporter modulators, thallium flux, primary screen, cell-based, HEK293 KCC2, FluoZin-2 fluorescence, MLSMR | Solute carrier family 12 member 5 (Homo sapiens), Q9H2X9 | KCC2 cells, thallium flux FluoZin-2 fluorescence | B-score of Tl+ flux slope (higher = more flux/activation; lower = inhibition) at 10 µM | 2.2% of 190,000 active;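 active = thallium flux slope and its plate-corrected score both differing from the plate sample mean at a set confidence after two filtering rounds, in either direction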;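 also: slope of fluorescence scaled to starting intensity during 10 to 20 s after thallium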
Target sequence (Q9H2X9 whole entry, looked up): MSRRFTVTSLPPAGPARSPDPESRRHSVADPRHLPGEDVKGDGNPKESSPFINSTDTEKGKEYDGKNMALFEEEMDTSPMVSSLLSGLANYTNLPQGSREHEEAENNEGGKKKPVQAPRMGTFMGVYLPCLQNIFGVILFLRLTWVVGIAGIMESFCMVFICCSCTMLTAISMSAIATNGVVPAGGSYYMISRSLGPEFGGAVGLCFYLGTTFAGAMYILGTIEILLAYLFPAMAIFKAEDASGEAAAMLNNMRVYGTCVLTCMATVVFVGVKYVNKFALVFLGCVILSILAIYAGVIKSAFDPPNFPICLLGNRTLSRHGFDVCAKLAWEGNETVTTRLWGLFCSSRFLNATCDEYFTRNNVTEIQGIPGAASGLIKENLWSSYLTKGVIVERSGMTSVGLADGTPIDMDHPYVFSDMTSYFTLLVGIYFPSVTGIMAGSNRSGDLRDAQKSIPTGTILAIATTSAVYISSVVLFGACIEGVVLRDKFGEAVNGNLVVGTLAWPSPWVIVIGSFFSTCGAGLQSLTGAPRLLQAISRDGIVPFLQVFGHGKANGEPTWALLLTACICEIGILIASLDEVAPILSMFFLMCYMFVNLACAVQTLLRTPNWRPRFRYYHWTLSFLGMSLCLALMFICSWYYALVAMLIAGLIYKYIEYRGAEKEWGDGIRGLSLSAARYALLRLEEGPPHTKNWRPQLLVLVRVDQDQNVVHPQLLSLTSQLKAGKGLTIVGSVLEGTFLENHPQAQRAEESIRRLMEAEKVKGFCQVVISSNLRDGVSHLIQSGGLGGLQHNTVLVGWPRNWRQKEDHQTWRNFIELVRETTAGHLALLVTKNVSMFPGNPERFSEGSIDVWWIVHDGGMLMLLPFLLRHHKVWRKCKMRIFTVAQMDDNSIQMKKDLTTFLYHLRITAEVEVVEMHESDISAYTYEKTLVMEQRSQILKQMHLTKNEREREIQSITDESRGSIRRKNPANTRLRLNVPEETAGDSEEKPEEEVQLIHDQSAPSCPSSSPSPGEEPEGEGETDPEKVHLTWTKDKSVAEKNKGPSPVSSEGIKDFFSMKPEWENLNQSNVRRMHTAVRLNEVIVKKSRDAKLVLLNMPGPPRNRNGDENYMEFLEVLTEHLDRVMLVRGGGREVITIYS
ROMK primary: ROMK potassium channel modulators, primary screen, cell-based, thallium flux, MLSMR library. AID 1918, 2009. 2% of 130,000 active. Tet-inducible ROMK, thallium flux fluorescence; actives lie on both sides. B-score at 10 µM;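 active = signal ratio slope over the read window, or its plate-corrected B-score, at least 3 SD from the plate mean, either direction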;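 also: B-score of the F/F0 ratio slope over 7 to 12 s after thallium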
Arbovirus inh: antivirals against arbovirus infection, primary screen, cell-based, full library, 10K replicate subset. 0.37% of 200,000 active. arbovirus infection cell-based antiviral screen. inhibition, % at 10 µM; in the data active = inhibition above about 30%
Measles CPE: compounds protecting cells from measles virus cytopathic effect, primary screen, measles RdRp inhibitor project, single point, MLSMR library, absorbance | protection (pct of control), % at 4 µM | 1.5% of 140,000 active | Measles virus-infected cells, CPE protection; in the data active = protection mostly above about 24%, no sharp cut-off; inactive = mostly below about 26%
KCC2 sec1: KCC2 modulators in sodium-free buffer, confirmation, cell-based, HEK293 KCC2, thallium flux, secondary assay. FluoZin2 fluorescence; hits give high values. normalised thallium flux (F/F0 slope) at 10 µM. shares compounds with Cl transport mod. 15% of 3,700 active;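 active = thallium flux slope above the same plate's solvent-only control mean plus 3 SD; inconclusive = the two replicate wells disagree; inactive = no significant difference from solvent-only control wells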
KCC2 bumet counter: thallium flux persisting under bumetanide in KCC2 cells, confirmation, counter-screen for KCC2 modulator project, cell-based, HEK293 KCC2, FluoZin2, secondary assay 3; 49% of 3,700 active; HEK293-KCC2 + bumetanide/ouabain; hits give high values; normalized thallium flux at 10 µM; shares compounds with Cl transport mod;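 active = thallium entry rate above the same plate's blocked-transporter control wells by more than 3 SD; inconclusive = the two repeat wells disagree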;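 also: raw slope of fluorescence over initial fluorescence between 10 and 20 s after thallium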
KCC2 sec2: KCC2 modulators without ouabain present, confirmation, cell-based, HEK293 KCC2, thallium flux, FluoZin2, secondary assay 2; shares compounds with Cl transport mod; thallium flux FluoZin2 fluorescence; actives lie on both sides; F/F0 rise rate, 10–20 s post-thallium; normalized thallium flux at 10 µM; 23% of 3,700 active; AID 1715, 2009;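 active = thallium flux slope more than 3 SD above or below the plate's solvent-only control mean, mostly below; inconclusive = the two repeat wells disagreed; inactive = no significant shift from solvent-only controls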
HEK293 Tl flux: thallium flux modulation in parental HEK cells, confirmation, counter-screen for KCC2 modulator project, cell-based, counterscreen 1; shares compounds with Cl transport mod; HEK293 parental cells, thallium flux FluoZin2, ouabain; baseline-ratio fluorescence slope, 10–20 s after thallium; thallium flux rate (normalised fluorescence) at 10 µM; 46% of 3,700 active;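 active = thallium flux rate significantly above the same plate's solvent-only control wells, beyond their mean plus 3 SD; inconclusive = the two replicate wells gave conflicting results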
KCC2 retest ouab: KCC2 inhibitors and activators, ouabain retest, confirmation, HEK-KCC2 cells. shares compounds with Cl transport mod. HEK293-KCC2, thallium flux FluoZin2 fluorescence; bidirectional: low = inhibitor, high = activator. raw Tl+ flux slope (below DMSO = inhibition, above = activation) at 10 µM. 48% of 3,700 active;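 active = thallium flux slope beyond 3 SD from same-plate DMSO control mean in most replicates, usually higher, sometimes lower; inconclusive = repeat tests gave conflicting results; inactive = no significant difference from controls in most replicates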;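 also: slope of initial-normalized fluorescence between seconds 10 and 20 after thallium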
HEK counter2: native HEK Tl+ uptake effects, second counter-screen – HEK cells, counterscreen 2, counter-screen for KCC2 modulator project, confirmation | 33% of 3,700 active | AID 1718, 2009 | HEK293 parental, thallium flux FluoZin-2 fluorescence slope | thallium flux slope at 10 µM | shares compounds with Cl transport mod;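 active = thallium flux slope above the same plate's solvent-control mean plus 3 SD in both duplicate wells; inconclusive = duplicate wells that disagreed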;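 also: run without ouabain in cells lacking the KCC2 cotransporter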
Hits are given with their value.

`Clc1cccc(-c2nnc(SC/C=C/c3ccccc3)n2Cc2ccco2)c1` gave HSV replic up inactive, Cl transport mod -3.3, Arbovirus inh inactive, Measles CPE inactive, KCC2 sec1 inactive, KCC2 bumet counter inconclusive, KCC2 sec2 inactive, HEK293 Tl flux 0.0059, KCC2 retest ouab 0.015 and HEK counter2 inconclusive.
Screening CC(C)(C)c1ccc(NC(=O)C(=O)C2C(=O)Nc3ccccc32)cc1 (centres undefined) returned HSV replic up inactive, Cl transport mod 7.9, ROMK primary inactive, Arbovirus inh inactive, KCC2 sec1 inactive, KCC2 bumet counter 0.025, KCC2 sec2 inconclusive, HEK293 Tl flux 0.018, KCC2 retest ouab 0.028 and HEK counter2 0.02.
Screening COc1ccc([C@@]2(O)c3c(ccc(CC=C(C)C)c3O)NC(=O)[C@@H]2OC)cc1 returned HSV replic up inactive and Cl transport mod inactive.
COc1ccc(S(=O)(=O)N2CCCCC2)cc1NC(=O)CSc1ncnc2ccccc12 was read as HSV replic up inactive, Cl transport mod -3.25, Arbovirus inh inactive, Measles CPE inactive, KCC2 sec1 inactive, KCC2 bumet counter inactive, KCC2 sec2 inactive, HEK293 Tl flux inconclusive, KCC2 retest ouab 0.0152 and HEK counter2 inactive.
For FC(F)(F)c1cc(-c2ccco2)nc(NCc2cccnc2)n1 the results were ROMK primary inactive, Arbovirus inh inactive, Measles CPE inactive, KCC2 sec1 inactive, KCC2 bumet counter inactive, KCC2 sec2 inactive, HEK293 Tl flux inactive, KCC2 retest ouab inactive and HEK counter2 inactive.
`Cc1ccc(N=C2NC(=O)/C(=C\c3ccco3)S2)cc1` gave HSV replic up inactive, Cl transport mod inactive, ROMK primary inactive, Arbovirus inh inactive and Measles CPE inactive.
Screening On1c(-c2ccccc2)nc2ccc(Cl)cc21 returned HSV replic up inactive, Cl transport mod inactive, Arbovirus inh inactive and Measles CPE inactive.
O=C(O)CCSc1ncnc2sc(-c3ccccc3)cc12 was read as HSV replic up inactive, Cl transport mod 51, KCC2 sec1 inconclusive, KCC2 bumet counter 0.056, KCC2 sec2 0.043, HEK293 Tl flux 0.056, KCC2 retest ouab 0.055 and HEK counter2 0.033.
Screening O=c1oc2ccccc2cc1-c1csc(Cc2nc(-c3ccc(Br)cc3)cs2)n1 returned HSV replic up inactive, Arbovirus inh inactive and Measles CPE inactive.
Screening CCN(C(=O)CSc1nnc(Cc2cccc3ccccc23)n1N)C1CCS(=O)(=O)C1 (centres undefined) returned HSV replic up inactive, Cl transport mod inactive, Arbovirus inh inactive and Measles CPE inactive.
